Screening data (PubChem BioAssay)
Cycloheximide cs: Cycloheximide Counterscreen for Small Molecule Inhibitors of Shiga Toxin. max response, %. 300,000 tested, 12% active. cell reporter, cycloheximide protein synthesis inhibition counterscreen. AID 2314, 2010; in the data active means max response mostly above about 13%, no sharp cut-off; inactive means mostly below about 14%; further: read at 38.3 µM for the half of the compounds with a filed dose; 0% is about no effect
HCMV antiviral: qHTS Assay for inhibitors of the human cytomegalovirus (HCMV); HFF cells, HCMV-luciferase reporter, 72 h; hits give low values; activity change, negative = inhibition, % at 57.5 µM; 410,000 tested, 4.5% active; in the data active means activity change below about -60%; inconclusive means no clear call, values can overlap the other calls; inactive means above about -39%; further: on the % scale 0 is the no-effect control and ±100 the full control effect
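Human foreskin fibroblasts infected with luciferase-reporter HCMV at MOI 1 PFU/cell, compounds at two doses. Luciferase measured 72 h post infection; normalized to buffer-only basal and Salinomycin (10uM) controls.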
Pf growth 96h: Primary qHTS for delayed death inhibitors of the malarial parasite plastid, 96 hour incubation; P. falciparum luciferase reporter growth, 96 h; Potency, µM (top dose mostly 28.7 µM), without a hit: at the highest dose activity change, negative = inhibition, hits mostly inhibitors; 320,000 tested, 6.9% active; AID 504834, 2011; further: potency means the concentration at half of the fitted maximal effect; on the % scale 0 is the no-effect control and ±100 the full control effect
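P. falciparum expressing integrated firefly luciferase grown in erythrocytes (2% hematocrit, 0.05% parasitemia final) with compounds for 96 hours at 37 C, 5% CO2. Growth inhibition read as loss of luminescence after adding luciferase detection reagent.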
Pf growth 48h: Primary qHTS for delayed death inhibitors of the malarial parasite plastid, 48 hour incubation. 310,000 tested, 5.9% active. Potency, µM (series often up to 28.7 µM), inactives show top-dose activity change, negative = inhibition, hits mostly inhibitors. P. falciparum luciferase growth in erythrocytes, 48 h; further: potency means the concentration at half of the fitted maximal effect; on the % scale 0 is the no-effect control and ±100 the full control effect
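In quantitative HTS format, infected erythrocytes bearing luciferase-reporter parasites were treated for a single generation at 37 C. Luminescence after adding detection reagent served as the growth measure.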
Shiga toxin inh: A qHTS for Small Molecule Inhibitors of Shiga Toxin; Vero cells, Shiga toxin protein synthesis inhibition reporter; inhibition, % at 38.7 µM; 290,000 tested, 9.2% active; in the data active means inhibition mostly above about 28%, no sharp cut-off; inactive means mostly below about 43%; further: 0% is about no effect
HCV inh: qHTS Assay for Inhibitors of Hepatitis C Virus (HCV); Huh7.5.1 HCVcc-Cre infection, luciferase reporter, 44 h; Potency, µM (series often up to 41.8 µM), inactives show top-dose activity change, negative = inhibition, hits mostly inhibitors; 340,000 tested, 3.4% active; AID 651820, 2012; further: potency means the concentration at half of the fitted maximal effect; on the % scale 0 is the no-effect control and ±100 the full control effect
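Compounds are dispensed onto cells plated 4 h earlier at 1,000 per well, with HCVcc-Cre virus (about 0.5 moi) added next. Following 44 h of culture, luminescent signal is measured for 15 sec after 15 min with substrate at room temperature.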
* hit, by the source's call; i = inactive; ? = inconclusive; / = not tested or not shown; ! = not active in a repeat; [ ] = remark or other dose. This is a sample that favours compounds with a hit; in the whole collection about 21% have one here. Unless noted, the call rests on the fitted dose curve; in most records, active means well fitted inhibition curve with a large enough effect; inconclusive means small, poorly fitted or top-dose-only effect, or another doubt; inactive means no such curve, though single readings can be large or run the other way.

SMILES	Cycloheximide cs	HCMV antiviral	Pf growth 96h	Pf growth 48h	Shiga toxin inh	HCV inh
CSc1ncc2c(n1)-c1cc(C)ccc1SC2	-2	-98*	9%	4%	-20	8.9µM*
N#C/C(=C\c1c(Cl)cccc1Cl)c1nc2ccccc2[nH]1	14*	-70*	8.3µM*	8.3µM*	36	-26%
O=C(CCCOc1ccccc1)Nc1ncccn1	32*	27	24%	46%	38*	22%
CCN(CC)c1ccc(/C=N/NC(=O)c2cccc(N3CCCC3=O)c2)cc1	23*	-29	28%	?	42*	-23%
Cc1ccc(N(C(=O)Cn2nnc3ccccc32)C(C(=O)NCc2ccco2)c2ccc(C)o2)cc1 (stereo unspecified)	-3	40	?	13µM*	5	7%
O=C(O)c1ccc(OCc2cn3ccccc3n2)cc1	29*	5	122%	60%	26*	24%
CCOc1ccc(NC(=O)CN2C(=O)CSC(C)C2=O)cc1 (stereo unspecified)	41*	-24	32%	3%	113*	?
NS(=O)(=O)c1ccc(Nc2nc(-c3cccc([N+](=O)[O-])c3)cs2)cc1	5	?	?	-12%	14	25µM*
CCCCc1nn2c(=O)cc(COC(=O)c3ccc4c(c3)OCO4)nc2s1	/	13	/	/	/	/
CCc1nc(OCCN(CC)CC)c2oc3ccccc3c2n1	27*	93	30%	40%	27	?
O=C(CCCN1CCC(O)(c2cccc(C(F)(F)F)c2)CC1)c1ccc(F)cc1	/	66	5.9µM*	8.3µM*	/	?
COc1ccc(NC(=O)N(C)C[C@@H]2OCc3cnnn3CCCC(=O)N([C@@H](C)CO)C[C@H]2C)cc1	/	-3	/	/	/	/
COc1cc(/C=N/c2oc(-c3ccccc3)cc2C#N)ccc1O	19*	-30	4%	-8%	28	2%
Cc1cccn2c(Nc3ccc4c(c3)OCCO4)c(-c3ccc(Br)o3)nc12	/	-19	/	/	/	/
COc1cc(Cl)c(NC(=O)CCc2nc3cccnc3n2-c2ccccc2)c(OC)c1	/	-24	/	/	/	/
O=C(/C=C/Nc1ccccc1)C(F)(F)F	6	-80*	9%	7%	4	7%
COc1ccc(OCC(=O)Nc2ccc3c(c2)C(=O)NC3=O)cc1	-3	-22	12µM*	21%	-21	8%
Cc1cc(N/N=C/c2ccccc2O)nc(-c2ccccc2O)n1	25*	31	26%	?	46*	?
CCCCn1nc2cc(C(=O)NCC3CC3)ccc2c1OCC	-2	-8	?	?	-15	-28%
CCC(=O)N1N=C(c2c(-c3ccccc3)c3cc(Cl)ccc3[nH]c2=O)CC1c1ccco1 (stereo unspecified)	8	-35	?	10µM*	89	?
COc1ccccc1Nc1nnc(SCC(=O)N2CC(=O)Nc3ccccc32)s1	1	11	7.4µM*	?	-5	11%
Cc1ccc(C(=O)NCCCc2ccccc2)c(Cl)c1	37*	104	19%	67%	/	?
CCOc1ccc2nc(N/C(N)=N/S(=O)(=O)c3ccc(C)cc3)nc(C)c2c1	/	1	/	/	/	/
COc1cccc(/C=N/NC(=O)CN2CC(c3ccccc3)CC2=O)c1O (stereo unspecified)	34*	6	?	7%	40*	18%
Cc1cccc(-n2ncc(C(=O)NC3CCCC3)c2C2CCN(C(=O)OC(C)(C)C)CC2)c1	1	-17	?	1.5µM*	13	3%
SMILES	Cycloheximide cs	HCMV antiviral	Pf growth 96h	Pf growth 48h	Shiga toxin inh	HCV inh
O=C(Nc1ccc(-c2cn3ccccc3n2)cc1)c1ccco1	58*	17	128%	219%	68*	-11%
COc1ccccc1CNC(=O)CCS(=O)(=O)c1ccc2c(c1)oc(=O)n2C	/	13	/	/	/	/
O=[N+]([O-])c1cccc(-c2noc3c2-c2nc(Cc4cccc5ccccc45)sc2CC3)c1	/	17	0%	?	/	-5%
Cc1ccc2nc(NC(=O)c3ccco3)sc2c1	30*	?	-9%	/	15	-2%
COc1cc(NS(=O)(=O)c2ccc(NC(=O)Cc3ccccc3)cc2)nc(OC)n1	-4	16	29%	14%	-8	12%
C#CCOCCOCCOCCNc1nc(N2CCOCC2)nc(N2CCN(C(=O)[C@H]([C@@H](C)CC)n3cc(CCCN=C(N)N)nn3)CC2)n1	-4	-29	?	7%	-11	1%[8.37 µM]
COc1ccc2c(C=O)cn(C)c2c1	-3	-24	?	26%	-12	-11%
CC1=C(C(=O)Nc2ccccc2)C(c2ccco2)NC(=O)N1 (stereo unspecified)	/	-97*	/	/	/	8%
CC(=O)O[C@H]1CC[C@@]2(C)C(CCC3C2CC[C@]2(C)OC(=O)CCC32)C1 (stereo partly specified)	-3	85	?	-18%	10	-18%
COCCn1c(=NC(=O)CSCC(=O)N2CCOCC2)sc2ccccc21	-2	29	-11%	-2%	-9	22%
CCc1nc(SCC(=O)c2ccc(Cl)s2)c2oc3ccccc3c2n1	46*	/	5%	5%	89*	?
CNS(=O)(=O)c1cccc(C(=O)Nc2cccc(Cl)c2)c1	35*	31	120%	/	15	-28%
CC(C)(O)C1CC[C@@](C)([C@@H]2CC[C@]3(C)[C@H]2[C@H](O)CC2[C@@]4(C)CCC(O)C(C)(C)C4C(OC4OC(CO)C(O)C(O)C4O[C@@H]4OCC(O)C(O)C4O)C[C@]23C)O1 (stereo partly specified)	/	-5	/	/	/	10%
COc1cc(/C=N/NC(N)=O)ccc1OC(=O)c1cccs1	-2	-28	0%	14%	-31	16%
CCOc1ncccc1C(=O)Nc1ccc(Cl)cc1	7	82	0%	9%	19	?
CCOC(=O)c1c(C)nn(-c2ccc(NC(=O)CSCC(=O)O)cc2)c1C	-1	18	9%	10%	-5	18%
CC[C@H](C)[C@H](NC(=O)[C@H](C)NC(=O)CNC(=O)[C@H](CCCCN)NC(=O)[C@H](CC(N)=O)NC(=O)[C@H](CO)NC(=O)CN)C(=O)N[C@H](C(=O)NCC(=O)N[C@@H](CC(C)C)C(=O)N[C@@H](CCSC)C(=O)O)[C@@H](C)CC	-8	/	/	/	1	/
COc1ccc(NC(=O)CN2C(=O)N(C)Cc3ccccc32)c(C)c1	-1	?	15µM*	5%[5.75 µM]	-5	16%
CC(C)c1ccc(N2C(=O)CC(Sc3ncn[nH]3)C2=O)cc1 (stereo unspecified)	0	6	-4%	/	8	15%
CCOC(=O)CNc1c(-c2ccc(O)cc2)nc2ccc(Cl)cn12	23*	24	?	2%	56	?
Cc1nn(Cc2ccccc2)c(Cl)c1C(=O)O	-3	-39	14%	15%	-22	4%
Cc1oc(-c2ccc(Cl)cc2)nc1CN1CCC(C(=O)N2CCN(Cc3ccccc3)CC2)CC1	-5	-32	34%	/	-6	-21%
